# Hit rate of the full screen: of about 280,000 compounds, about 50 (0.02%) were called active. The sample holds actives, similar compounds and a random draw of the others, so the mix is not that of the screen. Potency and affinity values are given separately. Unmarked numbers belong to inactive results. Cut-off read from the data, not from the text of the source: active = activation above about 50% (passing the limit was not always enough); inactive = the rest.
# Target: Kappa-type opioid receptor (Homo sapiens) (UniProt P41145)
# Sequence (P41145 whole entry, looked up): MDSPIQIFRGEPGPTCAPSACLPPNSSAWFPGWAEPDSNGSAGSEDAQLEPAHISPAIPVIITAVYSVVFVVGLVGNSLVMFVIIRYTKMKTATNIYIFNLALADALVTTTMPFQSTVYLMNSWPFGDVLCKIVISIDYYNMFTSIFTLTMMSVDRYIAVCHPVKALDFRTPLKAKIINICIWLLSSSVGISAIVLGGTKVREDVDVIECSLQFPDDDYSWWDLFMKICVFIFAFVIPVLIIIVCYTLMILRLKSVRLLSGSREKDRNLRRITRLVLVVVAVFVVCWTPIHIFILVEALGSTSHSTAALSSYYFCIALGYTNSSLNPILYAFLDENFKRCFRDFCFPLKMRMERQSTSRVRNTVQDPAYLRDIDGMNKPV
# Assay: KOR agonists, beta-arrestin recruitment, primary screen, cell-based, luminescence, uHTS (AID 1777)
# Conditions: at 10 µM, hits give high values
row,SMILES,activation
1,CCC(C)(C(=O)NC1CCCCC1)N(C)C(=O)c1ccccn1 (stereo not given),1.2%
2,c1ccc(Cn2c(-c3cccs3)nc3nc4ccccc4nc32)cc1,65.7% (active)
3,CCOc1ccccc1NC(=O)CCn1cccc1,-0.4%
4,CC(Nc1cccnc1)=C(C#N)C#N,-7.7%
5,Oc1cccc(C(O)CNCc2ccc(OCc3ccc(Cl)cc3Cl)cc2)c1 (stereo not given),103% (active)
6,CCC(C)(C)N=C(NC#N)Nc1cccnc1,87.5% (active)
7,N#Cc1ccc(-c2ccc(F)cc2)nc1SCC(=O)Nc1sc2c(c1C#N)CCC2,-1%
8,O=C(Cc1cccs1)N(Cc1cccs1)C1(C(=O)NC2CCCCC2)CCCCC1,-1.5%
9,COc1ccc(OCC(=O)NNC(=O)C2CCCO2)cc1 (stereo not given),8.8%
10,CCN(CC)CCNc1nc(C(F)(F)F)nc2c1nnn2Cc1ccccc1,-3.1%
11,CCN(C(=O)COC(=O)C1CCN(S(=O)(=O)c2c(Cl)cccc2Cl)CC1)C1CCCCC1,-3.1%
12,COc1cc(/C=N/Nc2ccc(C(F)(F)F)cn2)cc(OC)c1O,-5%
13,Cc1ccc(OC(C)c2nnc(N)s2)cc1Cl (stereo not given),-0.5%
14,O=C(CSc1nc2ccc([N+](=O)[O-])cc2[nH]1)c1ccc2ccccc2c1,-0.1%
15,Cc1cc(C)cc(C(=O)NCC(=O)OCC(=O)N2CCN(S(=O)(=O)c3ccc4ccccc4c3)CC2)c1,-0.4%
16,O=C(N/N=C/c1c[nH]c2ccc(Br)cc12)c1ccccn1,4.6%
17,CCC(C)(C(=O)NC1CCCC1)N(C(=O)c1cnccn1)c1ccccc1 (stereo not given),-12.3%
18,CC(C)C[C@H](NC(=O)c1nc[nH]c1C(=O)N[C@@H](CCCCNC(=O)OC(C)(C)C)C(=O)OC(C)(C)C)C(=O)OC(C)(C)C,5.3%
19,COc1cc([N+](=O)[O-])ccc1NC(=O)Nc1ccc(C(=O)N2CCCC2)cc1,-5.9%
20,CCOc1ccccc1NC=C1C(=O)OC(C)(C)OC1=O,4.4%
21,O=C(C(Cc1ccccc1)n1cccc1)N1CCN(c2ccccc2)CC1 (stereo not given),-3.7%
22,CC(=O)NCC(=O)N(Cc1ccco1)C1(C(=O)NC2CCCCC2)CCCCC1,3.8%
23,CCCN(Cc1cc2cc(C)ccc2[nH]c1=O)C(=O)c1ccccn1,9.9%
24,O=C1C2ON(c3ccccc3)C(c3cccnc3)C2C(=O)N1c1ccccc1 (stereo not given),-3.9%
25,O=C(NCC1CCCO1)C1CC(=O)N(c2cccc(Cl)c2)C1 (stereo not given),5.7%
26,O=C(c1ccc(=O)[nH]c1)N(Cc1ccco1)C1(C(=O)NC2CCCC2)CCCCC1,6%
27,O=C(Cc1cccs1)N(Cc1cccs1)C1(C(=O)NC2CCCC2)CCCCC1,-2.8%
28,O=C(c1ccc(Cl)cc1)N(Cc1ccc(Br)cc1)N1C(=O)CCC1=O,1.3%
29,O=C(CSc1nnc(CNC(=O)c2c(F)cccc2F)o1)c1ccccc1,4.5%
30,COc1cc(S(=O)(=O)NC2CCCC2)ccc1-n1cnnn1,-0.2%

# Reference: PubChem BioAssay AID1777 (Sanford-Burnham Center for Chemical Genomics, 2009)
